Results filed as inconclusive are left out. Values without a mark were called inactive. The source made the active and inactive calls. Calls come from the whole dose curve; as a rule, active = well fitted cell-killing curve with a large enough effect; inconclusive = small, poorly fitted or top-dose-only effect; inactive = no such curve, though single readings can be large or run the other way.

The results in this text go back to PubChem BioAssay (NCATS).
% is set by controls: 0 for no effect and ±100 for the full control effect; potency is the fitted concentration of half-maximal effect.

A short description of this test: qHTS of pediatric cancer cell lines to identify multiple opportunities for drug repurposing: Primary screen for SK-N-SH cells (AID 1347098).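 For activity change, negative = cytotoxic: DMSO served as neutral control and bortezomib at 2.3 µM as positive control.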 Note: nearly all actives have a fitted effect of over 65% in size. Conditions: SK-N-SH viability, CellTiter-Glo luminescence, 48 h; series mostly up to 57 µM; activity change, negative = cytotoxic: at the top concentration. The gist of the method:
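Cells (500-1,000/well) rested 5 h, then received compounds for 48 h; metabolically active cells were measured by CellTiter-Glo luminescence. Final concentrations spanned up to 46 µM (MIPE, 11-point) or 0.59 nM-46 µM (NPC, 8-point) in primary screens, 11-point in follow-ups.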
As for `CN(C)[C@@H](CCOc1cccc2ccccc12)c1ccccc1`, the “activity change, negative = cytotoxic” value is -4.23%. Consider `CC(=O)N1CCN(c2ccc(OC[C@H]3CO[C@](Cn4ccnc4)(c4ccc(Cl)cc4Cl)O3)cc2)CC1`, for which the “activity change, negative = cytotoxic” value was 4.06%. Regarding `CN(C)c1ccc(O)c2c1C[C@H]1C[C@H]3[C@H](N(C)C)C(=O)C(C(N)=O)=C(O)[C@@]3(O)C(=O)C1=C2O`, the Potency entry is “inactive”. On to `C[C@@H](c1ncncc1F)[C@](O)(Cn1cncn1)c1ccc(F)cc1F`, for which the “activity change, negative = cytotoxic” value was 13.6%. On to `C=C(c1ccc(C(=O)O)cc1)c1cc2c(cc1C)C(C)(C)CCC2(C)C`, for which the Potency entry is “inactive”. The same measure, in the same setting: to `Oc1ccc2ccccc2c1SSc1c(O)ccc2ccccc12` belongs 19.2 µM (active); to `CCCc1cc(=O)[nH]c(=S)[nH]1`, “inactive”; to `Nc1nc(N)c(N=O)c(OCC2CCCCC2)n1`, 24.1 µM (active).

Turning to `CC1(C)CCC(C)(C)c2cc(NC(=O)c3ccc(C(=O)O)cc3)ccc21`, the Potency entry is “inactive”. Take `Cc1cccc(CN2CCN(C(c3ccccc3)c3ccc(Cl)cc3)CC2)c1` (stereo unspecified): the “activity change, negative = cytotoxic” value is -1.82%. As for `Cc1cc(Cl)ccc1OCCCC(=O)NO`, the Potency was 19.2 µM (active).

Consider `CS(=O)(=O)OCCCCOS(C)(=O)=O`, for which the Potency result is “inactive”. For `O=C(NC(Cc1cc(=O)[nH]c2ccccc12)C(=O)O)c1ccc(Cl)cc1` (stereo unspecified), the Potency entry was “inactive”.

For the compound `CCOC(=O)C(C)Oc1cccc2c(=O)n(CC(=O)Nc3ccc4c(c3)OCCO4)ccc12` (stereo unspecified), the “activity change, negative = cytotoxic” value is 19.5%. On the same count and under the same terms, to `Clc1ccc(C(Cn2ccnc2)OCc2c(Cl)cccc2Cl)c(Cl)c1` (stereo unspecified) belongs 3.7%.

For the compound `COC(=O)C1=C(C)NC(C)=C(C(=O)OCCCN2CCC(c3ccccc3)(c3ccccc3)CC2)C1c1cccc([N+](=O)[O-])c1` (stereo unspecified), the Potency was 15.4 µM (active).
